Sampled rows, rich in hits. Any-hit rate of the full collection: about 2.3%.
Mcl1-Bid inh: disrupts binding of human Mcl-1 to Bid peptide | AID 1021 | Q07820 | inhibition, % at 21.7 µM | TR-FRET Mcl-1/Bid-Dy647 peptide binding, 1536-well | 0.97% of 220,000 active;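 active means compounds that cut the binding signal by more than half at the single screening dose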;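 further: His-tagged Mcl-1 with europium anti-His antibody binding Bid BH3 peptide; 0% = Mcl-1 plus peptide wells and 100% = peptide-only wells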
Mcl1-Noxa inh: Mcl-1/Noxa interaction inhibition; Q07820; TR-FRET Mcl-1/Noxa peptide binding, 2 h; inhibition, % at 21.7 µM; 1.5% of 220,000 active; AID 1022;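 active means compounds that cut the protein-peptide binding signal by more than 50% relative to plate controls in a single-dose test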;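 further: His-tagged Mcl-1 with rhodamine Noxa BH3 peptide and terbium anti-His antibody; 0% = Mcl-1 plus Noxa peptide wells and 100% = peptide-only wells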
Mcl-1 Bim block: disrupts Bim peptide binding to human Mcl-1; 0.1% of 190,000 active; inhibition, % at 10 µM; Q07820; Bead-based flow cytometry, Bim peptide-Mcl-1 binding; in the data active means inhibition above about 40%;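 further: 0% = no compound tracer wells and 100% = peptide blocker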
BCLXL inh: inhibitors of human Bcl-xL; GST-Bcl-xL / FITC-Bim BH3 peptide fluorescence polarization; AID 2129; Q07817; 0.7% of 320,000 active; inhibition, % at 10.9 µM;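 active means inhibition above the mean of all tested compounds plus 3 SD, cutoff set per campaign, cut at about 30% in these data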;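 further: 0% = DMSO wells and 100% = unlabeled Bim-BH3 peptide competitor; inhibitors lower millipolarization by displacing the labeled peptide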
MCL1 BIM primary: MCL1-BIM-BH3 interaction inhibition (human); Q07820; GST-MCL1 / FITC-Bim-BH3 fluorescence polarization; inhibition, % at 10.9 µM; 0.68% of 320,000 active; AID 2057;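 active means inhibition above the mean inhibition of all tested compounds plus 3 SD, set per campaign, cut at about 40% in these data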;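 further: 0% = DMSO wells and 100% = unlabeled Bim-BH3 peptide control; higher means more loss of mP so more displacement of Bim peptide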
GLD-1 TGE inh: GLD-1-TGE RNA interaction inhibition (C. elegans). AID 2280. inhibition, % at 5.96 µM. 0.44% of 320,000 active. Q17339. purified GLD-1 + fluorescein TGE RNA, fluorescence polarization;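 active means percent inhibition above a per-plate cutoff, the plate mean of test compounds plus 3 SD, cut at about 30% in these data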;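 further: 0% = DMSO wells with GLD-1 and probe and 100% = wells lacking GLD-1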
Target sequence (Q17339 whole entry, looked up): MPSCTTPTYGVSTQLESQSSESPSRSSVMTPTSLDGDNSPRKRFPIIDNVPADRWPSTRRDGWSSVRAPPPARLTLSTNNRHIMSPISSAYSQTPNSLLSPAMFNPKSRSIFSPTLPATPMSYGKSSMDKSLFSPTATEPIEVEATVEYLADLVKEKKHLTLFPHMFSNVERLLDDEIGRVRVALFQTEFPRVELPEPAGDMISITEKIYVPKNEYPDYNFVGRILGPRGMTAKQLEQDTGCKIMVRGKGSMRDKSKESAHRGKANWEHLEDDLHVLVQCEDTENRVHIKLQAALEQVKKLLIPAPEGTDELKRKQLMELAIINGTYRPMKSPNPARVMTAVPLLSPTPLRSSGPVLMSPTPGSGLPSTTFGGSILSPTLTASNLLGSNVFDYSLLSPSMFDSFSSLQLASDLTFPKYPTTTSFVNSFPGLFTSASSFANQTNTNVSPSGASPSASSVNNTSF
* marks the source's active call; other numbers are inactive results; nt = no result given.

SMILES	Mcl1-Bid inh	Mcl1-Noxa inh	Mcl-1 Bim block	BCLXL inh	MCL1 BIM primary	GLD-1 TGE inh
COc1ccc(/C=C2\SC(=O)N(CCC(=O)Nc3ccc(S(=O)(=O)Nc4nccs4)cc3)C2=O)cc1	23	93*	-2	2	1	7
Cn1c(SCCC#N)nnc1-c1ccc(F)cc1	-34	4	-2	5	13	7
COc1ccc(S(=O)(=O)/N=C2/NC(=O)/C(=C\c3cc(OC)c(OC)cc3[N+](=O)[O-])S2)cc1	-16	5	-1	16	11	1
O=[N+]([O-])c1c(NCCCO)cc(Sc2nc3ccccc3s2)c2nonc12	-39	50	5	44*	60*	11
COc1ccc(NC(=O)CSc2nc3ccsc3c(=O)n2CCCCCC(=O)O)cc1	0	17	0	3	-6	-1
O=C(/C=C/c1ccco1)Nc1cccc2cccnc12	-34	32	4	51*	37	30
Cn1c(=O)c2c(nc(NCc3ccco3)n2CC(O)COc2ccccc2)n(C)c1=O (stereo not drawn)	-12	81*	-5	2	7	0
CC(=O)c1ccc(S(=O)(=O)Nc2ccc(-c3ccc4nnc(C)n4n3)cc2)cc1	-3	55*	2	12	26	-6
O=C(/C=C/c1ccco1)NC(=S)Nc1ccc(O)c(-c2nc3ccccc3s2)c1	59*	52*	-6	6	15	5
O=C(COC(=O)c1nc(Cl)ccc1Cl)NC1CCCCC1	nt	nt	nt	-8	0	-1
N#C/C(=C\c1ccccn1)c1nc2ccccc2s1	-23	19	0	-28	-56	-54
O=C1CSC(c2ccncc2)N1Cc1ccccc1 (stereo not drawn)	93*	22	0	10	4	5
C[C@H](O)C(=O)C1=Nc2c(nc(N)[nH]c2=O)NC1	nt	nt	nt	14	10	14
Oc1ccc2ccccc2c1C1Nc2cccc3cccc(c23)N1	20	51*	1	8	13	1
O=C(Nc1ccc2nc3ccccc3nc2c1)c1ccc(Br)cc1	13	45	0	30	24	5
O=C(CN(C(=O)CNC(=O)c1ccco1)c1ccc2c(c1)OCO2)NC1CCCCC1	83*	16	1	-1	-4	1
COc1ccc(NC(=O)c2cc(-c3ccc(C)o3)nc3ccccc23)cc1OC	26	64*	4	12	22	-6
Brc1ccc(C2Nc3cccc4cccc(c34)N2)s1	-13	100*	0	9	5	5
COc1ccc(C(CC(=O)N2CCCCC2)c2c(OC)cc(OC)c3c(-c4ccccc4)cc(=O)oc23)cc1 (stereo not drawn)	-102	63*	nt	11	32	5
CCOc1ccc(S(=O)(=O)n2nc(C)c(S(=O)(=O)N3CCOCC3)c2C)cc1	nt	nt	nt	-2	0	-2
O=C(NCCc1csc(-c2cccnc2)n1)c1cccs1	86*	15	-2	4	5	-7
Cn1cc(CN2CCCC(CO)(Cc3cccc(Cl)c3)C2)cn1 (stereo not drawn)	-33	68*	-3	-3	0	-5
O=C(Nc1cc2c3c(c1)CC(=O)N3CCC2)c1ccc(Br)o1	nt	nt	nt	1	10	7
Oc1cccc(Nc2nc(NCC3CCCO3)c3ccccc3n2)c1 (stereo not drawn)	9	58*	0	4	5	-3
O=C(Cc1ccccc1[N+](=O)[O-])Nc1ccc2c(c1)OCO2	-9	8	1	-3	-13	-8
SMILES	Mcl1-Bid inh	Mcl1-Noxa inh	Mcl-1 Bim block	BCLXL inh	MCL1 BIM primary	GLD-1 TGE inh
NC(=S)N/N=C/c1ccc(C(F)(F)F)cc1	-99	14	0	5	11	2
COC(=O)C1=C(O)/C(=C\c2ccc(CNC(=O)C(=O)Nc3ccc(C)cc3)o2)N=C1C	18	46	1	17	19	5
CCOc1ccccc1C(=O)NC1CC2CCCC(C1)N2C1CC1 (stereo not drawn)	2	7	42*	-2	-9	-3
O=C(CN1C(=O)CSCC1=O)Nc1ccc2c(c1)OCO2	-24	53*	-5	6	10	6
COc1ccc(CNC[C@@H](CCCCN(C)Cc2ccc(OC)cc2)N2C[C@H](c3ccccc3)N(CCc3ccc(Cl)c(Cl)c3)C(=O)C2=O)cc1	6	21	-4	-6	-8	-1
O=C1/C(=C/c2ccncc2)SC(=S)N1Cc1ccccc1	4	5	nt	3	11	-1
CN(CC(=O)Nc1ccccc1Cl)C(=O)CCc1nc2ccccc2c(=O)[nH]1	nt	nt	nt	31*	31	25
O=C(CCCN1C(=O)S/C(=C/C=C/c2ccccc2)C1=O)Nc1ccc(C(=O)O)cc1	nt	nt	nt	2	8	5
CC1(OC(=O)c2cccs2)C(=O)C=C2C=C(C3CC3)OC=C2C1=O (stereo not drawn)	nt	nt	nt	27	39	35*
O=C1CCCc2c1sc1nc3n(c(=O)c21)CCCCC3	-10	13	2	4	4	-4
COc1cccc(C(=O)NCCCNC(=O)c2cccc(OC)c2)c1	nt	nt	nt	-5	-4	-3
CCN(C(=O)CN1C(=O)S/C(=C\c2ccc(F)cc2)C1=O)C1CCS(=O)(=O)C1 (stereo not drawn)	nt	nt	nt	3	1	9
Cc1ccc2nc(NC(=O)CC3Oc4ccccc4NC3=O)sc2c1 (stereo not drawn)	-14	-10	nt	1	4	0
CC(C)CSC1=NSC2=NC(=O)/C(=C\c3coc4ccccc4c3=O)C(=N)N12	5	15	nt	80*	23	-195
N#CC(C(=O)Nc1ccc(Cl)c(Cl)c1)=C1Nc2ccccc2N1	53*	73*	-3	7	1	-1
Cc1ccc(NC(=O)CSc2nnc(-c3ccco3)c(-c3ccco3)n2)cc1	2	90*	2	23	33	1
Cc1cccc(NC(=S)NC2CCN(Cc3ccccc3)CC2)c1C	20	-22	-9	5	16	-1
CC(=O)C1C(c2ccc(Cl)cc2)c2c(noc2C)CC1(C)O (stereo not drawn)	-29	8	nt	3	-4	4
COc1ccc(C(=O)N(Cc2ccco2)Cc2cccs2)c(O)c1	-14	5	-2	-1	-8	-2
Cc1cc(C)c2c(n1)sc1c(=O)[nH]c(SCc3ccccc3)nc12	2	7	-2	-1	2	1
NC(=O)c1sc(=S)n2c1[nH]c(=O)c1sccc12	-33	25	-1	11	6	2
CN(C)c1ccc(NS(=O)(=O)c2cc(Cl)ccc2Cl)cc1	-51	69*	-4	14	20	1
O=C(NCc1cccnc1)c1cc2nc(-c3ccc4c(c3)OCO4)cc(C(F)(F)F)n2n1	83*	47	3	5	3	1
Cn1c(CC(=O)Nc2ccccc2F)nnc1SCC(=O)N1CCOCC1	nt	nt	nt	-20	-14	1
CCCCc1ccc(-c2csc(/C(C#N)=C\c3ccc(C)o3)n2)cc1	-9	-12	-2	-5	-4	-3
Cc1cc(/C=N/NC(=O)c2ccncc2)c(C)n1-c1ccccc1	-23	18	-4	-3	-2	3
CN(C(=O)COC(=O)c1ccc(Cl)nc1)C1CCS(=O)(=O)C1 (stereo not drawn)	-10	19	1	9	8	-3
